Compound activity (PubChem)
SMN2 splice enh – qHTS Assay for Enhancers of SMN2 Splice Variant Expression; Potency, µM (titrated, usually from 46.1 µM), hits mostly activators; HEK293 SMN2-luciferase splicing reporter, luminescence, 30-36 h; AID 1458, 2008; 210,000 tested, 2.8% active; note: nearly all actives have a fitted effect of over 55% in size
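HEK293 cells carry an SMN2 […]–luciferase reporter in which exon 7 inclusion puts luciferase in frame. Cells were plated 10-12 h before compound addition, then incubated 30-36 h at 37C. ONE-Glo luminescence was read; sodium butyrate at 4.5 mM final served as control.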
ELG1 genotoxic – qHTS screen for small molecules that induce genotoxicity in human embryonic kidney (HEK293T) cells expressing luciferase-tagged ELG1. AID 504466, 2011. 330,000 tested, 1.3% active. Potency, µM (top dose mostly 46 µM), most hits filed as activators. HEK293T ELG1-luciferase reporter, luminescence, 16 h; note: nearly all actives have a fitted effect of over 60% in size
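Step 1: seed 2,000 HEK293T ELG1-luciferase cells per well. Step 2: add compound or DMSO, incubate 16 hr at 37 °C. Step 3: ONE-Glo, 30 min at room temperature, read luminescence.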
ELG1 DNA repair – qHTS screen for small molecules that inhibit ELG1-dependent DNA repair in human embryonic kidney (HEK293T) cells expressing luciferase-tagged ELG1. AID 504467, 2011. Potency, µM (highest dose often 46.1 µM), usual class: inhibitors. HEK293T ELG1-luciferase reporter, luminescence, 16 h; DNA damage induced by 5-fluorouridine. 330,000 tested, 2.3% active; note: nearly all actives have a fitted effect of over 55% in size
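Step one: seed 2,000 cells per well. Step two: pin-transfer compound or DMSO alongside 5-fluorouridine. Step three: incubate 16 hr, 37 °C, 5% CO2. Step four: add ONE-Glo, wait 30 min, read luminescence.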
FLuc counter – qHTS profiling assay for firefly luciferase inhibitor/activator using purifed enzyme and Km concentrations of substrates (counterscreen for miR-21 project) | 360,000 tested, 6.9% active | purified FLuc, Km substrates, luminescence inhibition | Luciferin 4-monooxygenase (Photinus pyralis), P08659 | Potency, µM (highest dose often 57.5 µM), usual class: inhibitors; note: nearly all actives have a fitted effect of over 55% in size
Target sequence (P08659 whole entry, looked up): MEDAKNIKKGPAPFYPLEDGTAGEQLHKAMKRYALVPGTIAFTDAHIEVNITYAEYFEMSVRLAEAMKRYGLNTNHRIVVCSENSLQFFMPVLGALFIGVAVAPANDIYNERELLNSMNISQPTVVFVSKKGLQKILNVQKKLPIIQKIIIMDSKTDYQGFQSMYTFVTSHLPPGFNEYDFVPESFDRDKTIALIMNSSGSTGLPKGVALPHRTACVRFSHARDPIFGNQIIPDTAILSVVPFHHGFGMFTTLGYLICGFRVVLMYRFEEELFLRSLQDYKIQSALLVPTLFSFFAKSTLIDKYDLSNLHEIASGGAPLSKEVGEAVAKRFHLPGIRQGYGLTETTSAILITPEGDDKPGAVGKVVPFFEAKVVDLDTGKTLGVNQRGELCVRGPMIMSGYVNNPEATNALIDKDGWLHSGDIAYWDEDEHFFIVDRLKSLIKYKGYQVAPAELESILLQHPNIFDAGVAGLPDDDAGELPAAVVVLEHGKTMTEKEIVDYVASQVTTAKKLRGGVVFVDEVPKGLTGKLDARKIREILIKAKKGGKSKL
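Biochemical qHTS of compounds, final roughly 60 µM downward over six points, against 10 nM purified firefly luciferase using Km concentrations of substrates (10 uM D-luciferin, 10 uM ATP) in Tris acetate pH 7.5 buffer; luminescence output.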
NPC1 prom act – qHTS Assay for NPC1 Promoter Activators; Huh7 NPC1 promoter luciferase reporter, 24 h; Potency, µM (titrated, usually from 9.22 µM), hits mostly activators; 320,000 tested, 2.4% active; AID 485313, 2010; note: nearly all actives have a fitted effect of over 60% in size
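Luminescence read-out of NPC1 promoter-driven luciferase in stably transfected Huh7 cells; compounds delivered in DMSO and left 24 h at 37C, 5% CO2, qHTS titration format.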
Rab9 promoter act – qHTS Assay for Rab9 Promoter Activators. Huh7 Rab9 promoter-luciferase reporter, luminescence, 24 h. Potency, µM (top dose mostly 9.22 µM), actives largely listed as activators. 320,000 tested, 2.8% active. AID 485297, 2010; note: nearly all actives have a fitted effect of over 60% in size
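Quantitative HTS format; Huh7 Rab9-luciferase reporter cells (1500/well) receive compound 2 h post-plating, incubate 24 h at 37 °C, then get luciferase reagent for 10 min before luminescence reading.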
Large screens that a line does not name were inactive. This is a sample that favours compounds with a hit; in the whole collection about 9.4% have one here. Calls come from the whole dose curve; as a rule, active = well fitted curve in the direction sought with a large enough effect; inconclusive = small, poorly fitted or top-dose-only effect, or another doubt; inactive = no such curve, though single readings can be large; an effect the other way counts as inactive or inconclusive.

CCn1c(SCCOc2ccc(Cl)cc2)nnc1-c1cccs1	none
O=C(CSc1nnc(NC(=O)c2ccccc2F)s1)Nc1ccccc1F	ELG1 genotoxic inconclusive, ELG1 DNA repair inconclusive, FLuc counter 2.69µM, NPC1 prom act inconclusive, Rab9 promoter act 3.55µM
CCCCC(=O)NC(=S)Nc1cccc(NC(=O)CC)c1	none
COc1ccc(OC)c(-n2c(N)c(C(=O)NCC3CCCO3)c3nc4ccccc4nc32)c1 (stereo not drawn)	ELG1 DNA repair 16µM
COc1ccc(C(=O)Nc2ccc3[nH]ncc3c2)cc1	ELG1 genotoxic 8.2µM, ELG1 DNA repair inconclusive, FLuc counter 1.9µM, NPC1 prom act 0.89µM, Rab9 promoter act 2.8µM (no result: SMN2 splice enh)
COc1ccc(O)c(/C=N/Nc2nc3ccccc3[nH]2)c1	SMN2 splice enh inconclusive, ELG1 genotoxic inconclusive, ELG1 DNA repair inconclusive, FLuc counter 6.75µM, Rab9 promoter act inconclusive
Cc1cc(-c2nnc3n2N=C(c2ccc(-c4ccccc4)cc2)CS3)n[nH]1	ELG1 DNA repair inconclusive, FLuc counter 16.9µM (no result: SMN2 splice enh)
CCC(=O)N1c2ccccc2[C@@H](N(C(C)=O)c2ccccc2)C[C@H]1C	SMN2 splice enh 7.9µM, ELG1 genotoxic 23µM, ELG1 DNA repair inconclusive
COC(=O)CSc1cnc2ccccc2n1	none (no result: ELG1 genotoxic, ELG1 DNA repair, NPC1 prom act, Rab9 promoter act)
COc1ccc(Nc2nc(-c3cc4cccc(OC)c4oc3=O)cs2)cc1	ELG1 DNA repair inconclusive
NC(=O)c1ccccc1NC(=O)Cn1nc(Cc2cccnc2)c2ccccc2c1=O	none (no result: ELG1 genotoxic, ELG1 DNA repair, NPC1 prom act, Rab9 promoter act)
CSc1nc2ccc3nc(NC(=O)c4ccc(Cl)s4)sc3c2s1	none
CCOc1ncccc1C(=O)OCC(=O)c1cc(C)n(Cc2ccco2)c1C	ELG1 genotoxic 6.5µM, ELG1 DNA repair inconclusive, FLuc counter 0.85µM, NPC1 prom act 0.35µM, Rab9 promoter act 0.5µM
O=C(O)/C=C/C(=O)Nc1ccc(-c2ccccc2)cc1	ELG1 DNA repair inconclusive, FLuc counter 6.7µM
O=C(CSc1ncccn1)N1CCN(S(=O)(=O)c2ccccc2)CC1	none (no result: SMN2 splice enh)
CC1CCN(C(=O)c2cc(-c3ccc(Cl)c(Cl)c3)on2)CC1	SMN2 splice enh inconclusive, ELG1 DNA repair inconclusive, FLuc counter inconclusive
CC(C)=C1CCC(C)CC1=O (stereo not drawn)	none (no result: ELG1 genotoxic, ELG1 DNA repair, FLuc counter, NPC1 prom act, Rab9 promoter act)
CNS(=O)(=O)c1cccc(C(=O)OCC(=O)c2cc(C)n(CC3CCCO3)c2C)c1 (stereo not drawn)	ELG1 genotoxic inconclusive, ELG1 DNA repair inconclusive, FLuc counter 1.3µM, NPC1 prom act 2.5µM, Rab9 promoter act 2.8µM (no result: SMN2 splice enh)
COc1cc(/C=N/Nc2nc3ccccc3[nH]c2=O)ccc1O	SMN2 splice enh inconclusive, FLuc counter 15.1µM
O=C(N/N=C/c1ccc(O)c(O)c1)c1cc(-c2ccccc2)nc2ccccc12	FLuc counter 15µM (no result: SMN2 splice enh)
CSc1nc(N)c2ncn([C@@H]3O[C@H](COP(=O)(O)OP(=O)(O)O)[C@H](O)[C@H]3O)c2n1	none (no result: ELG1 genotoxic, ELG1 DNA repair, FLuc counter, NPC1 prom act, Rab9 promoter act)
COC(=O)[C@@H](Cc1c[nH]c2ccccc12)NC(=O)c1ccc2c(c1)OCO2	ELG1 genotoxic inconclusive, FLuc counter 0.48µM (no result: SMN2 splice enh)
Cc1ccsc1/C=C1\CCc2ccccc2C1=O	SMN2 splice enh 10µM, ELG1 genotoxic inconclusive, ELG1 DNA repair inconclusive, FLuc counter 0.19µM, NPC1 prom act inconclusive, Rab9 promoter act 0.79µM
COc1ccccc1-n1cnnc1SCc1csc(-c2ccccc2)n1	ELG1 DNA repair inconclusive
Cc1ccc(C(=O)Cc2ccccc2)o1	none (no result: SMN2 splice enh)
O=C(Nc1nc2ccc(C(=O)N3CCCCC3)cc2s1)C1CCCCC1	ELG1 DNA repair inconclusive (no result: SMN2 splice enh)
O=C(O)c1cccc(NC(=O)c2ccc(Cl)c(S(=O)(=O)N3CCCCCC3)c2)c1	SMN2 splice enh 8.9µM, ELG1 genotoxic 2.3µM, ELG1 DNA repair inconclusive, FLuc counter 0.11µM, NPC1 prom act 0.32µM, Rab9 promoter act 0.35µM
CN(c1ccc(C(=O)NC2CCCC2)cc1)S(=O)(=O)c1ccccc1	ELG1 DNA repair inconclusive (no result: SMN2 splice enh)
